We go through 3 molecules from publication PMC11062922 (Nature Chemical Biology, 2023).

What all share (set-up): species or system human, MV4-11 + K-562 + COLO205 + SK-N-BE2 + OVCAR-8
The test system of one experiment is ACVR1B. To be noted: read-out: apparent Kd, compound concentrations: 100 nM and 1000 nM (sheet 'Samples'), n = 1.
Another experiment has as its system ACVR1. To be noted: read-out: apparent Kd; compound concentrations: 100 nM and 1000 nM (sheet 'Samples'), CATDS: 2.5761015840506201E-2; n = 1.
The next experiment concerns CIT. The settings on record: read-out: apparent Kd, compound concentrations: 100 nM and 1000 nM (sheet 'Samples'), n = 1.
Another experiment relates to CSNK1A1. The settings on record: read-out: apparent Kd; compound concentrations: 100 nM and 1000 nM (sheet 'Samples'), CATDS: 0.114009601510889; n = 1.
The subject of the next experiment is CSNK1D. To be noted: read-out: apparent Kd, compound concentrations: 100 nM and 1000 nM (sheet 'Samples'), n = 1.
Another experiment has as its system CSNK1E. The settings on record: read-out: apparent Kd, compound concentrations: 100 nM and 1000 nM (sheet 'Samples'), n = 1.
The next experiment deals with DDR1. To be noted: read-out: apparent Kd; compound concentrations: 100 nM and 1000 nM (sheet 'Samples'), CATDS: 4.8095496683990102E-2; n = 1.
A further experiment concerns DDR2. To be noted: read-out: apparent Kd; compound concentrations: 100 nM and 1000 nM (sheet 'Samples'), CATDS: 4.5410766330070199E-2; n = 1.
The next experiment deals with GAK. The settings on record: read-out: apparent Kd; compound concentrations: 100 nM and 1000 nM (sheet 'Samples'), CATDS: 2.6841490369303E-2; n = 1.
The test system of another experiment is JAK1. The settings on record: read-out: apparent Kd; compound concentrations: 100 nM and 1000 nM (sheet 'Samples'), CATDS: 2.6628241709745499E-2; n = 1.
The test system of another experiment is MAPK10. To be noted: read-out: apparent Kd; compound concentrations: 100 nM and 1000 nM (sheet 'Samples'), CATDS: 4.9321772364443003E-2; n = 1.
Another experiment relates to MAPK11. To be noted: read-out: apparent Kd; compound concentrations: 100 nM and 1000 nM (sheet 'Samples'), CATDS: 2.6556217045786298E-2; n = 1.
A further experiment has as its system MAPK14. The settings on record: read-out: apparent Kd, compound concentrations: 100 nM and 1000 nM (sheet 'Samples'), n = 1.
The test system of another experiment is MAPK8. The settings on record: read-out: apparent Kd; compound concentrations: 100 nM and 1000 nM (sheet 'Samples'), CATDS: 2.73704072863558E-2; n = 1.
In the next experiment the test system is MAPK9. To be noted: read-out: apparent Kd; compound concentrations: 100 nM and 1000 nM (sheet 'Samples'), CATDS: 5.3906209351099597E-2; n = 1.
A further experiment deals with MAPKAPK2. The settings on record: read-out: apparent Kd, compound concentrations: 100 nM and 1000 nM (sheet 'Samples'), n = 1.
The next experiment deals with MYLK3. To be noted: read-out: apparent Kd; compound concentrations: 100 nM and 1000 nM (sheet 'Samples'), CATDS: 2.9739343508474202E-2; n = 1.
For another experiment, the system named is NLK. The settings on record: read-out: apparent Kd, compound concentrations: 100 nM and 1000 nM (sheet 'Samples'), n = 1.
Another experiment deals with PKN3. The settings on record: read-out: apparent Kd, compound concentrations: 100 nM and 1000 nM (sheet 'Samples'), n = 1.
The next experiment relates to PRKD2. To be noted: read-out: apparent Kd; compound concentrations: 100 nM and 1000 nM (sheet 'Samples'), CATDS: 2.85113335407263E-2; n = 1.
Another experiment relates to PRKD3. The settings on record: read-out: apparent Kd; compound concentrations: 100 nM and 1000 nM (sheet 'Samples'), CATDS: 2.77377290368628E-2; n = 1.
For a further experiment, the system named is RIPK2. To be noted: read-out: apparent Kd, compound concentrations: 100 nM and 1000 nM (sheet 'Samples'), n = 1.
The test system of a further experiment is RIPK3. To be noted: read-out: apparent Kd, compound concentrations: 100 nM and 1000 nM (sheet 'Samples'), n = 1.
A further experiment has as its system TGFBR1. The settings on record: read-out: apparent Kd, compound concentrations: 100 nM and 1000 nM (sheet 'Samples'), n = 1.
In a further experiment the test system is TNIK. The settings on record: read-out: apparent Kd; compound concentrations: 100 nM and 1000 nM (sheet 'Samples'), CATDS: 2.6108076869188701E-2; n = 1.
For another experiment, the system named is GRK6. The settings on record: read-out: apparent Kd; compound concentrations: 100 nM and 1000 nM (sheet 'Samples'), CATDS: 0.11057023586935499; n = 1.
A further experiment has as its system ACVR2B. The settings on record: read-out: apparent Kd; compound concentrations: 100 nM and 1000 nM (sheet 'Samples'), CATDS: 3.61499985403008E-2; n = 1.
The subject of the next experiment is BUB1. To be noted: read-out: apparent Kd; compound concentrations: 100 nM and 1000 nM (sheet 'Samples'), CATDS: 2.9368799543599802E-2; n = 1.
A further experiment deals with EPHA1. To be noted: read-out: apparent Kd; compound concentrations: 100 nM and 1000 nM (sheet 'Samples'), CATDS: 4.4029751359189198E-2; n = 1.
The next experiment relates to FLT3. To be noted: read-out: apparent Kd; compound concentrations: 100 nM and 1000 nM (sheet 'Samples'), CATDS: 4.1263088221053297E-2; n = 1.
The test system of a further experiment is FRK. The settings on record: read-out: apparent Kd; compound concentrations: 100 nM and 1000 nM (sheet 'Samples'), CATDS: 4.1342549308714401E-2; n = 1.
For the next experiment, the system named is FYN. To be noted: read-out: apparent Kd; compound concentrations: 100 nM and 1000 nM (sheet 'Samples'), CATDS: 3.5075113560986498E-2; n = 1.
For the next experiment, the system named is PTK6. The settings on record: read-out: apparent Kd; compound concentrations: 100 nM and 1000 nM (sheet 'Samples'), CATDS: 4.3994171841747899E-2; n = 1.
The next experiment deals with RET. The settings on record: read-out: apparent Kd; compound concentrations: 100 nM and 1000 nM (sheet 'Samples'), CATDS: 0.126907733860845; n = 1.
For another experiment, the system named is SIK3. The settings on record: read-out: apparent Kd; compound concentrations: 100 nM and 1000 nM (sheet 'Samples'), CATDS: 2.9281323909689301E-2; n = 1.
The test system of a further experiment is SLK. The settings on record: read-out: apparent Kd; compound concentrations: 100 nM and 1000 nM (sheet 'Samples'), CATDS: 3.3087406541094599E-2; n = 1.
The subject of another experiment is TESK2. To be noted: read-out: apparent Kd; compound concentrations: 100 nM and 1000 nM (sheet 'Samples'), CATDS: 3.8437234907131197E-2; n = 1.
The test system of a further experiment is TGFBR2. To be noted: read-out: apparent Kd; compound concentrations: 100 nM and 1000 nM (sheet 'Samples'), CATDS: 8.5809969501024E-2; n = 1.

Read-outs that look alike come from different tables or passages of the source.

On to `Nc1nccc(-c2c(-c3ccc(F)cc3)ncn2C2CCC(O)CC2)n1` (stereo not shown) [SB-223133], for which the potency estimated from few doses in the experiment with ACVR1B (CATDS: 5.67589208103269E-2) was 74.5 nM; in the experiment on ACVR1, 1350 nM; in the experiment with CIT (CATDS: 4.5392232292010899E-2), 140 nM; with CSNK1A1 it was 15 nM; with CSNK1D (CATDS: 0.391959397884028), 1.72 nM; in the experiment on CSNK1E (CATDS: 0.26273499221924201), 3.2 nM. The potency estimated from few doses in the experiment on DDR1 is 118 nM; in the experiment on DDR2, 140 nM; in the experiment on GAK, 1070 nM; in the experiment on JAK1, 1120 nM; in the experiment on MAPK10, 110 nM; in the experiment on MAPK11, 1140 nM. In addition, the potency estimated from few doses in the experiment on MAPK14 (CATDS: 9.6245202156368906E-2) is 21.4 nM; with MAPK8 it was 969 nM; with MAPK9, 85.6 nM; in the experiment with MAPKAPK2 (CATDS: 8.8407398731798204E-2), 25.8 nM; with MYLK3, 653 nM; in the experiment on NLK (CATDS: 4.6610928560784803E-2) it was 129 nM. The potency estimated from few doses was 794 nM in the experiment on PKN3 (CATDS: 2.84976438170014E-2); 793 nM in the experiment with PRKD2; 906 nM with PRKD3; 33.7 nM with RIPK2 (CATDS: 7.8449677339207394E-2); 2140 nM with RIPK3 (CATDS: 2.3985776131164802E-2); 210 nM in the experiment on TGFBR1 (CATDS: 3.9958881168014597E-2). The potency estimated from few doses in the experiment with TNIK is 1250 nM.
With `CSc1cccc2c(-c3ccncn3)c(-c3ccc(F)cc3)nn12` [GW514786X], the potency estimated from few doses in the experiment on ACVR1B (CATDS: 0.17509937322487801) is 801 nM; with CIT (CATDS: 0.11106465565946499) it was 2190 nM; with CSNK1D (CATDS: 0.131295791130774), 1420 nM; with GRK6, 2220 nM; in the experiment on MAPK14 (CATDS: 0.16800162105717001), 863 nM; with MAPKAPK2 (CATDS: 0.164691534232419), 895 nM. Also, the potency estimated from few doses in the experiment with PKN3 (CATDS: 0.17855560727929401) is 774 nM.
As for `Nc1ncnc2c1ncn2-c1cccc(F)c1` [SKF-97560], the potency estimated from few doses in the experiment with ACVR1B (CATDS: 5.4958812802740099E-2) was 352 nM; with ACVR2B it was 987 nM; with BUB1 it was 2060 nM; in the experiment on CIT (CATDS: 3.19087660473499E-2), 1490 nM; in the experiment with CSNK1D (CATDS: 4.1820376814662601E-2), 661 nM; with CSNK1E (CATDS: 3.1298508243452101E-2) it was 1600 nM. Besides, the potency estimated from few doses with EPHA1 was 581 nM; with FLT3 it was 684 nM; in the experiment with FRK, 681 nM; in the experiment on FYN, 1080 nM; with MAPK14 (CATDS: 3.4547137011971901E-2) it was 1140 nM; with MAPKAPK2 (CATDS: 3.21088228610018E-2), 1450 nM. In addition, the potency estimated from few doses is 94.9 nM with NLK (CATDS: 0.113621067973222); 168 nM with PKN3 (CATDS: 8.07286972312308E-2); 582 nM with PTK6; 80 nM in the experiment on RET; 34.9 nM in the experiment on RIPK2 (CATDS: 0.22838556729877599); 948 nM with RIPK3 (CATDS: 3.6654773493518103E-2). Further, the potency estimated from few doses was 2090 nM in the experiment with SIK3; 1310 nM in the experiment on SLK; 828 nM in the experiment with TESK2; 293 nM in the experiment on TGFBR1 (CATDS: 6.0050656716600502E-2); 151 nM in the experiment on TGFBR2.
